Laboratory results reported in PMC4336329 (PLoS ONE, 2015).
Among all 310,000 compounds or so, about 14,000 (4.5%) showed an effect of 50% or more. The effect is printed as a negative number. Shown is part of a subset that was picked to be rich in strong results.

molecular target: human ether-à-go-go-related gene (hERG) potassium channel (human, UniProt Q12809); assay: primary screen, population patch clamp on CHO cells stably expressing hERG; higher = less effect of the substance
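Further: peak tail current of the secondary pulse compared with the same well before compound.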

Sequence of human ether-à-go-go-related gene (hERG) potassium channel (Q12809 whole entry, looked up): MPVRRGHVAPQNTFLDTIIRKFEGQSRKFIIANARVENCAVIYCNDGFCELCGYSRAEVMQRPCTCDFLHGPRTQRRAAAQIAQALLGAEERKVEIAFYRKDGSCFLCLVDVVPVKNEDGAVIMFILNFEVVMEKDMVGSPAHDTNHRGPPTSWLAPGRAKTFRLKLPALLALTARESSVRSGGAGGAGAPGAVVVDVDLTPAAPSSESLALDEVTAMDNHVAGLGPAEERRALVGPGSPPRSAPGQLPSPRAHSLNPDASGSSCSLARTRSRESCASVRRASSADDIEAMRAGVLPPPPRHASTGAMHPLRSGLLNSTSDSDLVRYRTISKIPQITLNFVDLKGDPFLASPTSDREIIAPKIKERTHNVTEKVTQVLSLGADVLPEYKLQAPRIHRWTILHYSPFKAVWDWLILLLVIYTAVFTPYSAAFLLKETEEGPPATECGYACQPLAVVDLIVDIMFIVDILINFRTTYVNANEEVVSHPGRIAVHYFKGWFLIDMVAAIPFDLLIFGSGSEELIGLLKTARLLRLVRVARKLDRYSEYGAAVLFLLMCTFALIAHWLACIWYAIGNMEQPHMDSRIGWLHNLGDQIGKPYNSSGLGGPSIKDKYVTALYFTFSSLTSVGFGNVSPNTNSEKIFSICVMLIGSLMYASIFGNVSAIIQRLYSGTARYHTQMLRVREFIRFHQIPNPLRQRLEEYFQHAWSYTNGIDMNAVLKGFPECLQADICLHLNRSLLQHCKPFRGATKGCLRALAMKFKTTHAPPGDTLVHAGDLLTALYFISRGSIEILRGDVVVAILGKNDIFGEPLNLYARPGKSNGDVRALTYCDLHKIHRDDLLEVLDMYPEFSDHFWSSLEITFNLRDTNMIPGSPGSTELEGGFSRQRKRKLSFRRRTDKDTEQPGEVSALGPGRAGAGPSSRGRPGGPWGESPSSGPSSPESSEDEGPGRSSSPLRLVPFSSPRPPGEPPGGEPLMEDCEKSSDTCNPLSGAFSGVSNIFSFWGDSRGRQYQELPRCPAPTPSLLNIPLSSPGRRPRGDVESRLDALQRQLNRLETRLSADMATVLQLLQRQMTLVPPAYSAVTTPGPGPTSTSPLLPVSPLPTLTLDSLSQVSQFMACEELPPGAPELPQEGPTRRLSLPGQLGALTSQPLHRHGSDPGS

| SMILES | hERG current change (%, negative = inhibition) at 10uM [%] |
| --- | --- |
| CCOC(=O)CSc1nnc(NC(=O)NC(C)C)s1 | 5.74 |
| Cc1ccc(C(=O)OCC(=O)NCc2ccco2)cc1 | -8.9 |
| O=C(C1=C(O)C(=O)N(CCN2CCOCC2)C1c1ccccc1)c1cccs1 (stereo not shown) | -2.27 |
| CCCc1cc(=O)[nH]c(SCC(=O)Nc2c(C)cccc2C)n1 | 6.31 |
| CC(C)C1N=C2c3ccccc3N=C(SCC(=O)c3ccc(O)c(O)c3)N2C1=O (stereo not shown) | -23.1 |
| CCC(C(=O)NC(C)(C)C)N(C(=O)Cn1nnc(-c2cccs2)n1)c1cnc2ccccc2c1 (stereo not shown) | -13.3 |
| COc1cc(CNC(=O)C2CC2)ccc1OCc1ccccc1 | -11.8 |
| CCOC(=O)N1CCN(C(=O)C2CCCN(S(=O)(=O)c3cc(C)ccc3OC)C2)CC1 (stereo not shown) | -5.57 |
| CN(C(=O)COC(=O)c1cn(-c2ccccc2)nc1-c1ccccc1)C1CCS(=O)(=O)C1 (stereo not shown) | -16.6 |
| CCN(CC(=O)Nc1ccc(OC)cc1)C(=O)c1cc(-c2cccs2)nn1-c1ccccc1 | -15.4 |
| CCCCCC(=O)Nc1cccc(C2=NOC3(C2)C[C@H](C(N)=O)N(C(=O)COc2ccc(Cl)cc2)C3)c1 (stereo partly shown) | -22 |
| O=C(NCCN1CCOCC1)/C(=C/c1ccccc1)NC(=O)c1ccccc1 | -16.4 |
| CCOC(=O)N1CCC(NC(=O)c2ccc3c(Cl)c4c(nc3c2)CCCC4)CC1 | -36.6 |
| O=C(CCCOC(=O)c1ccc(O)cc1O)c1ccc(F)cc1 | -11.6 |
| O=C(NCCc1ccccc1)c1ccc(NCC2CCCO2)c([N+](=O)[O-])c1 (stereo not shown) | -68.9 |
| Cc1sc2nc(CN3CCCC3)nc(NCc3ccncc3)c2c1C | -69.1 |
| COCC1CCN(Cc2cn(C)nc2-c2cccc(Cl)c2)C1 (stereo not shown) | -2.21 |
| Cc1ccc(CSCC(=O)N/N=C/c2cccc(OC3CSC3)c2)cc1 | 11.4 |
| c1ccc(-c2cc3c(nn2)CCc2nonc2-3)cc1 | 0.384 |
| CN(C)CCCn1c2c(c(SCC(=O)Nc3nccs3)nc1=O)CCC2 | -9.32 |
| O=C(c1cc2cc([N+](=O)[O-])ccc2oc1=O)N1CCN(c2ncccn2)CC1 | -0.285 |
| Cc1cc(C)nc(SCCC(=O)Nc2ccc(F)cc2)n1 | 7.84 |
| CCN(CC(=O)NCc1ccc(Cl)cc1)C(=O)C(C)Sc1ccccc1 (stereo not shown) | -33.8 |
| CS(=O)(=O)c1ccc(C(=O)NCC(c2ccco2)N2CCCCC2)cc1 (stereo not shown) | 18 |
| CCOc1ccc(S(=O)(=O)N(CC)CC(=O)NCc2cccnc2)cc1 | -38 |
| COCCNC(=O)C(c1ccc(C)o1)N(C(=O)c1snc(C(N)=O)c1N)c1cc(C)cc(C)c1 (stereo not shown) | -28.5 |
| CC(C)Cn1c(C(C)C)nc([N+](=O)[O-])c1Sc1ccc(Cl)cn1 | -6.57 |
| Cc1ccc(C2C(N)C(=O)N2c2ccc(C)cc2)cc1 (stereo not shown) | -5.54 |

| SMILES | hERG current change (%, negative = inhibition) at 10uM [%] |
| --- | --- |
| Brc1ccc2c(c1)C(c1cccs1)=NNC(c1cccnc1)=N2 | -14.5 |
| CCOC(=O)c1cc(C)n(-c2ccc(OC)c(OC)c2)c1C | -16.5 |
| COc1ccc(-n2c(Cc3cccn3C)nnc2SCC(=O)Nc2ccccc2OC)cc1 | -38.5 |
| CCOC(=O)C1(Cc2cccc(OC)c2)CCN(Cc2ccc(OC)c(O)c2)CC1 | -77.9 |
| Cc1ccc(-c2cccc(OC(=O)c3ccccc3F)c2)cc1 | 5.02 |
| Cc1ccc(-c2c[n+](CC(=O)N3c4ccccc4Sc4ccccc43)c3n2CCC3)cc1.[Cl-] | -49.1 |
| CCOC(=O)c1cc2[nH]c3ccccc3c2[n+](-c2ccc([N+](=O)[O-])cc2)c1C.[Cl-] | -77.8 |
| O=S(=O)(Cc1cc(-c2ccc(Cl)cc2)no1)c1ccccc1 | 0.608 |
| CN1CCc2c(sc3nc(NN)n(-c4ccc(Cl)cc4)c(=O)c23)C1 | 14.6 |
| CCOc1cc(/C=C(/C#N)c2nc3ccccc3[nH]2)ccc1OCc1ccc(C(=O)O)o1 | 3.75 |
| Cc1ccccc1CNC(=O)CN(c1cccc([N+](=O)[O-])c1)S(C)(=O)=O | 6.08 |
| CCc1ccc(CN2CCSCC2)cc1 | 7.39 |
| CCN1CCN(C(=O)C2CCN(C(=O)c3cc4sccc4n3CC)CC2)CC1 | -2.39 |
| CCOC(=O)C1CCN(S(=O)(=O)c2ccc3c(c2)CC(=O)N3C)CC1 | -22 |
| COc1ccc(C(=O)N/N=C/c2ccc(OC)c(CN3CCN(c4ccc(F)cc4)CC3)c2)cc1 | -74.2 |
| Cc1ccc(-n2cccn2)c(CN2CCCC(C(=O)c3ccc4c(c3)OCO4)C2)c1 (stereo not shown) | -77.2 |
| CCc1nc(NCCCn2ccnc2)c2oc3ccccc3c2n1.Cl | -56.1 |
| O=C(Cc1ccccc1)NCCc1cnc[nH]1 | 17.4 |
| Nc1nc(Cn2nnc(-c3ccccc3F)n2)nc(N2CCOCC2)n1 | -73.4 |
| CN(C(=S)Nc1ccc(F)cc1)C(c1ccccc1)c1ccccc1 | 11.1 |
| O=C(N/C(=C/c1ccc(Br)cc1)C(=O)N1CCOCC1)c1cccs1 | -5.65 |
| OCC1(CCOc2ccccc2)CCN(Cc2cn[nH]c2-c2ccccc2)CC1 | -74.4 |
| O=C(Nc1ccc(Cl)cc1)N1CCCN(c2ccc(C(F)(F)F)cc2[N+](=O)[O-])CC1 | 4.29 |
| COc1cc(C(=O)NCCCNc2ccc([N+](=O)[O-])cc2)cc(OC)c1OC | -57.6 |
| O=C(COc1ccc(Cl)cc1Br)NC(=O)NCc1ccccc1 | 13.3 |
| COc1ccc(N2C(=O)CCC(C(=O)N3CCC(C(N)=O)CC3)C2c2ccc(F)cc2)cc1 (stereo not shown) | -2.18 |
| Cc1ccc(NC(=O)COC(=O)CCc2c[nH]c(=O)[nH]2)cc1 | 1.45 |
